IMPase Li inh = membrane-permeable IMPase blocker, potentiated with lithium | 0.35% of 210,000 active | Potency, µM (doses to about 59.4 µM), for the others: at the highest dose activity, negative = IMPase inhibition, most hits filed as inhibitors | CHO-M1 cells, IP1 TR-FRET (IP-One), carbachol + lithium;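 also: IP1 builds up when IMPase is blocked and the TR-FRET signal falls; potency is read from the fitted curve at half-maximal effect; plate controls were basal vehicle for no effect and high inhibitor control for full effect; nearly all actives have a fitted effect of over 50% in size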
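Readout is a homogeneous TR-FRET IP1 immunoassay (Ex 320, Em 665 and 620), where raised cytosolic IP1 lowers signal. Cells were CHO-M1 treated 30 min at 37C with test compounds plus a little lithium; AC50 values came from Hill-equation fitting.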
ALDH1A1 inh = inhibitors of human aldehyde dehydrogenase 1A1. P00352. Purified ALDH1A1, NADH fluorescence, propionaldehyde substrate. Potency, µM (series often up to 75.3 µM), inactives show at the top dose activity, negative = inhibition, usual class: inhibitors. 7.3% of 220,000 active. AID 1030; active = well fitted inhibition curve with a large enough effect, not every such curve was filed as active; inconclusive = small, poorly fitted or top-dose-only effect, or another doubt; inactive = no such curve, though single readings can be large or run the other way;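 also: potency is read from the fitted curve at half-maximal effect; plate controls were no enzyme wells and a reference inhibitor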
IMPase inh = cell-permeable inhibitors of inositol monophosphatase (IMPase); 120,000 tested, under 10 active; CHO-M1 cells, IP1 accumulation, HTRF TR-FRET ratio; inhibition (IP1 accumulation), % at 46.1 µM; P97697; AID 901; active = well fitted curve in the direction sought with a large enough effect in the signal ratio, not every such curve was filed as active; inconclusive = small, poorly fitted or top-dose-only effect, or a change in a side signal; inactive = no such curve, though single readings can be large or run the other way; the % refers to the signal ratio;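 also: cells stimulated with carbachol in lithium chloride buffer; plate controls were DMSO basal wells for no effect and reference inhibitor wells for full effect; higher means more IMPase inhibition seen as more IP1 and lower FRET ratio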
Target sequence (P97697 whole entry, looked up): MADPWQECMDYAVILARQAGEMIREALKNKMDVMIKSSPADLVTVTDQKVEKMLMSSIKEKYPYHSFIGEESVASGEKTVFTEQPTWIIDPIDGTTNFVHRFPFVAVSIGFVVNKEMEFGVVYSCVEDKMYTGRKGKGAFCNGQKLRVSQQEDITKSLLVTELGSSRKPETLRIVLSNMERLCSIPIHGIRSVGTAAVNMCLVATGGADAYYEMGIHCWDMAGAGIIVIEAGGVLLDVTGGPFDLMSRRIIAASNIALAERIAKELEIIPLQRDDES
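CHO-M1 cells (CHO stably expressing M1 receptor), compound up to 46 uM final, stimulated with carbachol (50 uM as added) in buffer with 50mM LiCl, pH 7.4, 30 min at 37C. Cytosolic IP1 read by TR-FRET; AC50 from Hill fits.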
HTT aggregate = inhibitors of mutant huntingtin aggregate formation in PC12 cells. PC12 HttQ103-GFP aggregates, Acumen cytometry, 40 h. Potency, µM (doses to about 46.1 µM), inactives show at the top dose activity change, negative = inhibition, most hits filed as inhibitors. 1.1% of 220,000 active; also: potency is read from the fitted curve at half-maximal effect; % is scaled to controls: 0 for no effect and ±100 for the full control effect; nearly all actives have a fitted effect of over 60% in size
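Ecdysone-promoter PC12 model expressing HTT exon 1 Q103 fused to GFP, induced by tebufenozide at 100 nM final. Compounds titrated; aggregates sized 1–25 µm scored on a 488 nm laser cytometer.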
HTT ATP protect = protects HTT-Q103 PC12 cells, measured by ATP; PC12 HTT-Q103 induced, cytoprotection, ATP luminescence, 40 h; Potency, µM (doses to about 56.4 µM), for the others: cytoprotection (ATP increase), most hits filed as activators; 0.14% of 230,000 active; also: potency is read from the fitted curve at half-maximal effect; % of control where 0% means no effect; nearly all actives have a fitted effect of over 45% in size
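Stable PC12 Q103-GFP cells in serum-supplemented, phenol red-free DMEM; induction by tebufenozide at 100 nM final; compound dose series; cell viability quantified luminescently from ATP.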
HPGD inh = inhibitors of human 15-hydroxyprostaglandin dehydrogenase (HPGD); AID 894; purified HPGD, NADH fluorescence kinetic, PGE2 substrate; 4.3% of 150,000 active; P15428; Potency, µM, for the others: top-dose activity change, negative = inhibition, actives largely listed as inhibitors; active = well fitted inhibition curve with a large enough effect, not every such curve was filed as active; inconclusive = small, poorly fitted or top-dose-only effect, or another doubt; inactive = no such curve, though single readings can be large or run the other way; also: potency is read from the fitted curve at half-maximal effect; % is scaled to controls: 0 for no effect and ±100 for the full control effect
Target sequence (P15428 whole entry, looked up): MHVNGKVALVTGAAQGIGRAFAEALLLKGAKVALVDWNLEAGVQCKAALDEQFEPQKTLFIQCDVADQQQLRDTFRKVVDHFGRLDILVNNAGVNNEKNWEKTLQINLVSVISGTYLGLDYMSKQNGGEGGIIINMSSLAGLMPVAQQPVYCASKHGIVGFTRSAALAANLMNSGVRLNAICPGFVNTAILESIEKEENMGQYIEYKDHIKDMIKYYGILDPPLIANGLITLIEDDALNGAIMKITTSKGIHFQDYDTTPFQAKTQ
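20 nM HPGD preincubated 15 min at room temperature with compound in 50 mM Tris-HCl pH 8, 0.01% Tween 20. Started with 1 mM NAD+ and 30 uM prostaglandin E2; NADH fluorescence (360/450 nm) read 5 times over 30-s intervals, last minus first.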
* hit, by the source's call; ? = inconclusive; . = no result shown; ! = not confirmed by another sample; [ ] = remark or other dose. Sampled rows, rich in hits. Any-hit rate of the full collection: about 9.4%. Unless noted, calls follow the shape of the dose curve; as a rule, active = well fitted curve in the direction sought with a large enough effect; inconclusive = small, poorly fitted or top-dose-only effect, or another doubt; inactive = no such curve, though single readings can be large; an effect the other way counts as inactive or inconclusive.

SMILES | IMPase Li inh | ALDH1A1 inh | IMPase inh | HTT aggregate | HTT ATP protect | HPGD inh
O=C1NC(=O)N(Cc2ccco2)C(=O)/C1=C/c1ccc(-c2cccc([N+](=O)[O-])c2)o1 | 4% | 7.1µM* | . | 20% | 13%[10 µM] | 5µM*
C=C1C(=O)O[C@@H]2C[C@@H](C)[C@@H]3C=CC(=O)[C@@]3(C)[C@@H](O)[C@H]12 | 2% | ? | . | 2.2µM* | ? | .
CC[C@H](C)[C@H](NC(=O)[C@H](CCCN=C(N)N)NC(=O)[C@H](CCCN=C(N)N)NC(=O)[C@H](CC(C)C)NC(=O)[C@H](Cc1ccccc1)NC(=O)CNC(=O)CNC(=O)[C@@H](N)Cc1ccc(O)cc1)C(=O)O | -4% | 5% | . | . | -32% | .
S=C=Nc1cccc2ccccc12 | 8% | ? | . | . | 12% | ?
C[C@@H]1CC[C@H]2[C@@H](C)C(=O)O[C@@H]3OC4(C)CC[C@@H]1[C@]32OO4 | -1% | 25µM* | . | . | . | -8%
CCOC(=O)C(O)(c1ccc(NC(=S)NC(=O)c2ccc(Cl)cc2Cl)cc1)C(F)(F)F (stereo not given) | 10% | 8.9µM* | . | 13% | 5%[10 µM] | -21%
COc1cc(OC)c(OC)cc1/C=C1/C(=O)NC(=O)N(Cc2ccccc2)C1=O | . | 5% | . | -8%[9.22 µM] | -15%[10 µM] | .
CCC(C)N1CCN(C(=O)Cc2ccccc2)CC1 (stereo not given) | 37%[38.3 µM] | -7% | 4 | 8% | 3% | 3%
CC(=O)Nc1c2sscc-2n(C)c1=O | 24% | 2% | . | . | -334% | -11%
Cc1c(OCC(F)(F)F)ccnc1CS(=O)c1nc2ccccc2[nH]1 (stereo not given) | 0% | 1% | 4 | 3% | -52% | ?
O=S(=O)(O)/C(=C\c1ccccc1)c1ccccc1 (tested in a mixture with another compound) | 1% | -7%[13.5 µM] | . | . | -10%[10 µM] | -1%
C=CCN1C(=O)NC(=O)/C(=C/c2cc3c4c(c2)CCCN4CCC3)C1=O | 6% | 0.89µM* | . | -26% | . | 14µM*
Oc1ccc2c3c1O[C@@H]1c4[nH]c5c(c4C[C@@]4(O)[C@@H](C2)N(CC2CC2)CC[C@]314)C[C@]1(O)[C@@H]2Cc3ccc(O)c4c3[C@@]1(CCN2CC1CC1)[C@H]5O4 | . | . | 0 | . | -12%[1.9 µM] | .
CN1CCN(C(=S)c2ccc([N+](=O)[O-])cc2)CC1 | 1% | ? | -10 | 3% | 5%[10 µM] | 28µM*
CC(=NCc1cccnc1)c1c(O)n(Cc2ccccc2)c(=O)[nH]c1=O | 3% | ? | 0 | 20% | 0%[10 µM] | 28µM*
CN1[C@@H]2CC[C@H]1CC(O[C@@H](c1ccccc1)c1ccccc1N)C2 (stereo not given in full) | . | . | 23 | . | 20%[1.9 µM] | .
CC(Cl)CCl (stereo not given) | -5% | 4% | . | . | -26% | -1%
Oc1c(Br)cc(Br)cc1Oc1ccc(Br)cc1Br | 11% | -1% | . | 13µM* | . | 7.1µM*
Nc1ccc(C2(c3ccc(N)cc3)CCCCC2)cc1 | 7% | 14µM* | . | 15% | -7% | .
Ic1c(C2=CCCCC2)[se]c2ccccc12 | 0% | 0% | . | . | -23% | -2%
Cc1c(C(=O)N2CCC3(CC2)OCCO3)oc2ccc(S(=O)(=O)N3CCOCC3)cc12 | 2% | ? | 5 | -16% | 17%[10 µM] | -9%
C[C@@]12CC[C@H]3[C@@H](CC[C@H]4C[C@@H](O)CC[C@]43C)[C@H]1CC[C@@H]2C(=O)C[C@H](O)C(F)(F)F | 1% | 9%[13.5 µM] | . | . | 11%[10 µM] | -13%
O=C(CNC(=O)c1cccs1)NCC(=O)OCC(=O)c1ccc([N+](=O)[O-])cc1 | 3% | 2.2µM* | . | 3% | -13% | .
C[C@H]1CCCC(=O)CCC/C=C/c2cc(O)cc(O)c2C(=O)O1 | 14%[38.3 µM] | 14µM* | -3 | -30% | -28% | 14µM*!
CNc1ccccc1C(=O)O | -4% | ? | . | . | . | ?
SMILES | IMPase Li inh | ALDH1A1 inh | IMPase inh | HTT aggregate | HTT ATP protect | HPGD inh
Cc1oc2ccc(OC(=O)N3CCOCC3)cc2c1C(=O)OC(C)C | 4%[38.3 µM] | 4µM* | 13 | 1% | -7% | -9%
CCCc1nc2ccccc2c(=O)n1-c1cccc(OC)c1 | -5%[38.3 µM] | 10% | 1 | -8% | -13%[0.074 µM] | -3%
O=c1cccc2n1CC1CC2CN(CCO)C1 (stereo not given) | 6% | 2% | -4 | . | -2%[1.9 µM] | -8%
O=[N+]([O-])c1ccc(F)c([N+](=O)[O-])c1 | 10% | 20µM* | . | 7% | 9% | -24%
O=C(O)C(Cl)(Cl)Br | -10% | -12% | . | . | -9% | -7%
O=C1/C(=C/c2ccc3c(c2)OCO3)N2CCC1CC2 | -4% | ? | -1 | -19% | -4%[10 µM] | ?
Oc1ccc(Cl)cc1Cc1cc(Cl)ccc1O | -2% | 12% | . | ? | -28% | 14µM*!
Clc1nc(Cl)nc(Nc2ccccc2Cl)n1 | 2% | -1% | . | . | -8% | -3%
C[C@H]1CC[C@@H]2[C@@H](C)C(=O)O[C@H]3O[C@@]4(C)CC[C@H]1[C@@]32OO4 | -3% | -11%[20.9 µM] | 3[20.6 µM] | . | 3%[40.3 µM] | -9%
O=Cc1c(C(=O)O)n(Cc2ccccc2Cl)c2ccccc12 | 0% | ? | . | -14% | 13% | .
Cc1ccccc1C1=NCC(=O)N(CC(=O)NCc2ccco2)c2sc3c(c21)CCCC3 | 39%[38.3 µM] | 40µM* | 4 | 2% | 0% | 40µM*
CC1CCCN(CC(=O)c2ccc(Cl)c(Cl)c2)C1 (stereo not given) | 15% | 2µM* | . | 11% | 7%[10 µM] | .
N#CC(Cl)Cl | 7% | 18µM* | . | . | -57% | -10%
COc1cccc(-n2c(/C=C/c3ccc(O)c(O)c3)nc3ccccc3c2=O)c1 | 5% | 25µM* | . | 12%[9.22 µM] | -14%[10 µM] | .
O=C(c1cc(C(=O)NCc2ccccc2)c(=O)n(Cc2ccccc2)c1)c1cc(Br)ccc1O | -1% | -14% | . | -1% | 3%[10 µM] | 10µM*
N#CC(Cl)(Cl)Cl | 6% | 20µM* | . | . | -13% | -3%
c1ccc2c(c1)OC[C@@H](C1=NCCN1)O2 | 17% | -8% | 5 | . | 5µM*! | 1%
O=C1NC(=O)N(Cc2ccccc2)C(=O)/C1=C/c1cnn(-c2ccccc2)c1 | 5% | 10µM* | . | 5% | -42% | .
Cc1c(C(=O)NCCC2=CCCCC2)oc2ccc(S(=O)(=O)N3CCC4(CC3)OCCO4)cc12 | 23% | 22µM* | 10 | ? | 8%[10 µM] | -18%
CCOC(=O)C(O)(c1ccc(NC(=S)NC(=O)c2ccc(Cl)cc2Cl)c(C)c1)C(F)(F)F (stereo not given) | 10% | 18µM* | . | -6% | 14%[10 µM] | -23%
CCCCCCC[n+]1ccc(-c2cc[n+](CCCCCCC)cc2)cc1 | 9% | -2% | 8 | ? | 0.89µM*! | -4%
N/C(=N\[N+](=O)[O-])N/N=C/c1ccc(O)cc1 | 0%[38.3 µM] | 12% | -10 | -2% | 24% | -18%

Screening data as filed in PubChem.
